This is an account of results in PubChem BioAssay (NCATS).

A short description of test [1]: qHTS Assay for Identifying Gametocytocidal Compounds (AID 743244; active means well fitted curve in the direction sought with a large enough effect; an effect the other way counts as inactive or inconclusive; further: potency means the concentration at half of the fitted maximal effect;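 on max response: on the % scale 0 is the no-effect control and ±100 the full control effect; actives lower the fluorescent signal which means gametocytes are killed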). Particulars: P. falciparum 3D7 stage III-V gametocytes, alamarBlue, 72 h; max response: stronger effect = lower value. The procedure, abridged: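 In this qHTS viability screen, late-stage 3D7 gametocytes are incubated with compound for 72 h, then with alamarBlue for 24 h; reduced resorufin fluorescence marks killing.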

Test [2] is described as follows: qHTS profiling for inhibitors of Plasmodium falciparum (3D7) proliferation (AID 743322).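 Further: infected erythrocytes exposed to compound for 72 h before lysis; 100% = DMSO vehicle wells and 0% = 0.29 µM artemisinin.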 To be noted: P. falciparum 3D7 proliferation; at 28.7 µM (top of the series) unless noted. The procedure, abridged: (§1)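 Parasite DNA was quantified by SYBR Green I fluorescence (ex 485, em 535 nm) after overnight lysis in saponin/Triton buffer at room temperature. Cultures at 0.3% parasitemia and 2.5% hematocrit were first exposed to compound for 72 h at 37 C; signals were normalised to artemisinin (0.29 uM) and vehicle wells.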

Test [3] is described as follows: qHTS profiling for inhibitors of Plasmodium falciparum (DD2) proliferation (AID 743323). To be noted: lower = more inhibition; at 28.7 µM (top of the series) unless noted. In short, it runs like this:
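P. falciparum Dd2-infected erythrocytes (0.3% parasitemia, 2.5% hematocrit) exposed 72 h at 37 C, 5% CO2. Lysis with SYBR Green, overnight at room temperature, fluorescence 485/535 nm; normalized to 0.29 uM artemisinin and DMSO.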
In general terms: qHTS replaces the single test concentration by a dilution series.

A short description of test [4]: qHTS profiling of the MIPE4 collection as inhibitors of Plasmodium falciparum (3D7) proliferation (AID 743344).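 Further: scaled between DMSO vehicle wells and 0.29 µM artemisinin as full inhibition.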 Particulars: P. falciparum 3D7 in erythrocytes, SYBR Green DNA fluorescence, 72 h; at 28.5 µM (top of the series) unless noted. The procedure, abridged:
as §1

Test [5] can be described thus: qHTS profiling of the MIPE4 collection as inhibitors of Plasmodium falciparum (DD2) proliferation (AID 743345). Particulars: P. falciparum Dd2 in erythrocytes, SYBR Green DNA, 72 h; at 28.5 µM (top of the series) unless noted. In short, it runs like this:
as §1

Test [6] is described as follows: qHTS profiling of the MIPE4 collection as inhibitors of Plasmodium falciparum (DD2) proliferation (Rep 2) (AID 743346). To be noted: P. falciparum Dd2 in erythrocytes, SYBR Green DNA, 72 h; at 28.5 µM (top of the series) unless noted. In short, it runs like this: as §1
The nature of test [7]: qHTS profiling of the MIPE4 collection as inhibitors of Plasmodium falciparum (HB3) proliferation (AID 743347).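 Further: plate controls were DMSO vehicle wells for no effect and artemisinin wells for full effect.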 Particulars: P. falciparum HB3 in erythrocytes, SYBR Green DNA, 72 h; at 28.5 µM (top of the series) unless noted. In short, it runs like this:
as §1

Test [8] can be described thus: High-throughput drug toxicity screening in the BPDCN cell line Gen2.2 (AID 1224824).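 Further: cells exposed to compounds for 48 h before reading.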 Particulars: Gen2.2 BPDCN cells; at 45.8 µM (top of the series) unless noted. In short, it runs like this: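 Gen2.2, 500 cells/well, phenol red-free RPMI/10% FBS/Pen-Strep; 48 h cpd, 37 °C/5% CO2; CTG lum, 15 min RT. Norm: DMSO = 100%, bortezomib 9.2 uM final = 0%.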
Test [9] can be described thus: High-throughput drug toxicity screening in the BPDCN cell line Cal-1 (AID 1224825). Particulars: Cal-1 BPDCN cell viability, qHTS; at 45.8 µM (top of the series) unless noted. The procedure, abridged: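 Viability of the BPDCN line Cal-1 is measured as ATP-based luminescence (CellTiter-Glo) following 48 h incubation with compounds. Percent activity uses DMSO-treated wells as 100% and 9.2 uM bortezomib as 0%.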

Test [10] can be described thus: qHTS assay for measurement of the activity of small molecule inhibitors on Zika virus induced Caspase-3 activity in human iPSC derived neural progenitor cells (hNPCs) (AID 1224857; active means well fitted curve in the direction sought with a large enough effect; an effect the other way counts as inactive or inconclusive; further: % of control where 0% means no effect; nearly all actives have a fitted effect of over 65% in size). The procedure, abridged: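 In medium with heparin 2 ug/ml and cyclopamine 2 uM, hNPCs (350 cells/well) received compound for one hour and then Zika virus at 2 FFU/cell; caspase activity was measured by Caspase-Glo 3/7 luminescence 6 h post-infection.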

Test [11] can be described thus: qHTS assay for measurement of the activity of small molecule inhibitors on Zika virus induced Caspase-3 activity in human astrocytoma cells (AID 1224859; active means well fitted curve in the direction sought with a large enough effect; an effect the other way counts as inactive or inconclusive;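 further: plate controls were ZIKV-infected untreated cells for no effect and uninfected cells for full effect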). In short, it runs like this:
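A cell-based luminescent caspase-3/7 assay used SNB-19 cells infected with ZIKV (2 FFU/cell) for 6 h following 1 h compound pretreatment.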

The nature of test [12]: qHTS Screen of the MIPE 4.0 Collection Against Ewings Sarcoma (TC71) (AID 1259253; active means well fitted curve in the direction sought with a large enough effect; an effect the other way counts as inactive or inconclusive; further: nearly all actives have a fitted effect of over 40% in size; further: potency means the concentration at half of the fitted maximal effect). In short, it runs like this:
(§2)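 Measured: ATP luminescence (CellTiter-Glo) 10 min after reagent addition, following 48 h drug treatment. Relative luciferase units converted to percent activity, with no-cell wells as full and DMSO wells as zero inhibition.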

Test [13] in a line: qHTS Screen of the MIPE 4.0 Collection Against Ewings Sarcoma (EW8) (AID 1259255; active means well fitted curve in the direction sought with a large enough effect; an effect the other way counts as inactive or inconclusive; further: nearly all actives have a fitted effect of over 35% in size; further: potency means the concentration at half of the fitted maximal effect;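 on viability: 100% = DMSO-treated cells and 0% = medium-only wells without cells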). The procedure, abridged: as §2
The target in test [14] is T1, Hexokinase-4 (Homo sapiens) + Glucokinase regulatory protein (Homo sapiens) (UniProt P35557+Q14397). In words: qHTS assay for inhibitors of recombinant human GCK-GKRP interaction: Diaphorase-coupled assay (AID 743205; active means well fitted curve in the direction sought with a large enough effect; an effect the other way counts as inactive or inconclusive). In short, it runs like this:
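Inhibitors of the GCK–GKRP complex relieve GKRP suppression of GCK, detected through a G6PDH–diaphorase cascade reducing resazurin. Human GST-GCK and FLAG-GKRP are used at 10 nM with 5 mM glucose and 0.4 mM ATP.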

The target in test [15] is T1, Hexokinase-4 (Homo sapiens) + Glucokinase regulatory protein (Homo sapiens). In words: qHTS assay for inhibitors of recombinant human GCK-GKRP interaction: ADP-Glo assay (AID 743206; active means well fitted curve in the direction sought with a large enough effect; an effect the other way counts as inactive or inconclusive;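 further: plate controls were DMSO plus enzyme for no effect and no enzyme for full effect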). The procedure, abridged:
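Pin-transferred compounds meet a 15 nM GST-GCK/15 nM FLAG-GKRP/2 uM S6P mix (dispense concentrations). ATP is then added to 0.4 mM final with 5 mM glucose, and the reaction runs 60 min at room temperature. ADP is quantified luminescently.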

For test [16] the target is unchanged. In words: qHTS assay for inhibitors of recombinant human GCK-GKRP interaction: HTRF assay (AID 743207; active means well fitted curve in the direction sought with a large enough effect; an effect the other way counts as inactive or inconclusive;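 further: 0% = DMSO with GCK present and -100% = DMSO wells lacking GCK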). The procedure, abridged: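 Steps: dispense GCK–GKRP complex (5 nM each, GST- and FLAG-tagged) with 2 uM S6P; pin in compounds; add XL665/Eu-cryptate-labelled antibodies; incubate 60 min at room temperature; read time-resolved FRET at 665 and 615 nm.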
Test [17] can be described thus: qHTS assay for small molecule agonists of the antioxidant response element (ARE) signaling pathway measured by Nrf2-dependant transcriptional activity - cell viability counter screen (AID 720653; active means well fitted curve in the direction sought with a large enough effect in the repeat runs; an effect the other way counts as inactive or inconclusive; further: potency means the concentration at half of the fitted maximal effect). To be noted: ARE-bla HepG2 viability, CellTiter-Glo ATP luminescence, 16 h; max response: stronger effect = lower value. The procedure, abridged:
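ARE-bla HepG2 cells (2,000/well) rested 5 hrs at 37C/5% CO2, then exposed to compounds in DMSO for 16 hrs. Viability was read in the same wells as intracellular ATP by luminescence, 30 min at room temperature after reagent addition.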

Test [18] can be described thus: qHTS assay for cell viability of HEK293 cells (AID 743288; active means well fitted curve in the direction sought with a large enough effect; an effect the other way counts as inactive or inconclusive; further: potency means the concentration at half of the fitted maximal effect; nearly all actives have a fitted effect of over 50% in size). To be noted: ATP luminescence (CellTiter-Glo), 18 h; max response: stronger effect = lower value. In short, it runs like this: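 Quantitative high-throughput screen: compounds were pinned onto parental HEK293 cells (2,000 per well) after a minimum 5 h settling at 37 C, incubated 18 h at 37 C, and intracellular ATP measured by luciferase luminescence.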

The nature of test [19]: qHTS assay for cell viability of the p53RE-bla HCT-116 cell line (AID 743292; active means well fitted curve in the direction sought with a large enough effect; an effect the other way counts as inactive or inconclusive; further: potency means the concentration at half of the fitted maximal effect; nearly all actives have a fitted effect of over 55% in size). The procedure, abridged:
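In this qHTS counter-screen, metabolically competent p53RE-bla HCT-116 cells were counted via their ATP content. Compounds were applied for 16 h at 37 C and luciferase-coupled luminescence was measured.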

“And” between values parts separate entries of the source, which are not always exact repeats. Identical values can stand only once. Inconclusive results are not listed. The source made the active and inactive calls. Unless noted, how the calls were made is not given here.

T1 sequence (P35557 whole entry, looked up): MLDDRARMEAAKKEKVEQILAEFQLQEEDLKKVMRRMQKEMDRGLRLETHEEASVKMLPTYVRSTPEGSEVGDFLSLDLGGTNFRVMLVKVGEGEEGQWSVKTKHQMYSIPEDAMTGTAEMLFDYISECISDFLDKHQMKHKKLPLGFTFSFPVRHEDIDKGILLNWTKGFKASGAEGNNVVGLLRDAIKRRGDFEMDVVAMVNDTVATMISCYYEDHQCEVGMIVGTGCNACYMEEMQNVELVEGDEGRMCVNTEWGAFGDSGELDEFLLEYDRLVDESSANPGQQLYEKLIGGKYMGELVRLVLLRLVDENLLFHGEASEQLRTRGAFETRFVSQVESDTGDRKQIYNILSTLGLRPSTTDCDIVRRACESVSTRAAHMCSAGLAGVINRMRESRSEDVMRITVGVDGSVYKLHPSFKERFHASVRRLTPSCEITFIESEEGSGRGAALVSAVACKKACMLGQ
T1 sequence (Q14397 whole entry, looked up): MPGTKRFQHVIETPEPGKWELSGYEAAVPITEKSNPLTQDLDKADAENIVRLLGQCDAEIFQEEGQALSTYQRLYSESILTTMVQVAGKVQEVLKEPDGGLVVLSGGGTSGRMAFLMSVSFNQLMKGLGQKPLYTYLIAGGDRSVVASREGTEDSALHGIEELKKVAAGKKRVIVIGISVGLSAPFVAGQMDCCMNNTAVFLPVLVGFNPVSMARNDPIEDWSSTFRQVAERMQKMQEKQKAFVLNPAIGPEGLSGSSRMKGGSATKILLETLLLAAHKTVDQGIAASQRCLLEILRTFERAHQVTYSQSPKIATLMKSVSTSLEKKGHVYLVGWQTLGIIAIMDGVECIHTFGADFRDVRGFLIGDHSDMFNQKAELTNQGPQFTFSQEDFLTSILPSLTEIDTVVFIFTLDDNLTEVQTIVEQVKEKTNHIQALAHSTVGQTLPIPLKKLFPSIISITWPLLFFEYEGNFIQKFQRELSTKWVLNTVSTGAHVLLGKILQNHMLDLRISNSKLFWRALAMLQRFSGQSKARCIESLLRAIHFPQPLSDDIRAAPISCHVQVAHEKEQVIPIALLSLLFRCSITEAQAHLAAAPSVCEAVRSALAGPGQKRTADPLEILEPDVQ

In the case of `Cc1cccc(-c2[nH]ncc2-c2ccc3ncccc3n2)n1`, the max response in [1] is -4.01% (inactive). For the same compound, the remaining parasite growth % (stronger effect = lower value) in [2] came out at 92.9% [at 57.5 µM]. Besides, the activity, percent of control in test [3] was determined as 107% [at 57.5 µM]. Also, the parasite growth, % of DMSO control in test [4] is 74.7%. The same compound came in with a parasite growth remaining, % of DMSO control (lower = more inhibition) in test [5] of 94.4%. The parasite growth, % of control (lower = inhibition) in test [6] was found to be 81.1%. Also, the growth, % of control in [7] came to 52.8%. Also, the cell viability, % of control (lower = more cytotoxic) in [8] worked out at 759%. Besides, the viability (% of control) in test [9] came to 106%. For the same compound, the Potency result in test [10], in test [11], in [12] and in test [13] was “inactive” throughout.

Take `Cc1nc(Nc2ncc(C(=O)Nc3c(C)cccc3Cl)s2)cc(N2CCN(CCO)CC2)n1`: in [2], the remaining parasite growth % (stronger effect = lower value) was found to be 71.9%. Also, the activity, percent of control in [3] turned out to be 71.4%. For the same compound, the parasite growth, % of DMSO control in [4] amounted to 13.5%. The parasite growth remaining, % of DMSO control (lower = more inhibition) in [5] is 65.3%. This compound registered a parasite growth, % of control (lower = inhibition) in test [6] of 17.6%. Also, the growth, % of control in test [7] stood at 3.03%. In test [8], the cell viability, % of control (lower = more cytotoxic) turned out to be 74.9%. Besides, the viability (% of control) in [9] is 11.7%. Also, the Potency result in [10] and in [11] was “inactive” in each case. The Potency in [13] was 20.9 µM (active).

As for `O=C1c2ccccc2-c2n[nH]c3cccc1c23`, the outcome in test [14], in test [15] and in test [16] was inactive. In [4], this compound returned a parasite growth, % of DMSO control of 62.9%. For the same compound, the parasite growth remaining, % of DMSO control (lower = more inhibition) in test [5] amounted to 93%. Further, in test [6], the parasite growth, % of control (lower = inhibition) amounted to 87%. Moreover, in [7], the growth, % of control was 85.2%. Also, in test [8], the cell viability, % of control (lower = more cytotoxic) was 84.7%. Further, the viability (% of control) in [9] is 3.95%. Moreover, the Potency result in test [10] and in [11] was “inactive” throughout.

With `Clc1ccc(C(Cn2ccnc2)OCc2ccsc2Cl)c(Cl)c1` (configuration not stated), in test [1], the Potency is 6.31 µM (active). The compound further returned a parasite growth, % of DMSO control in test [4] of 4.99%. Also, the parasite growth remaining, % of DMSO control (lower = more inhibition) in test [5] amounted to 7.57%. Further, the parasite growth, % of control (lower = inhibition) in [6] was found to be 15.9%. The same compound displayed a growth, % of control in test [7] of 8.47%. For the same compound, in [8], the cell viability, % of control (lower = more cytotoxic) stood at 75.4%. In addition, in test [9], the viability (% of control) worked out at 32.2%. Also, the Potency result in test [10] and in test [11] was “inactive” in each case.

The compound `O=C(O)c1cn(-c2ccc(F)cc2)c2cc(N3CCNCC3)c(F)cc2c1=O` had a parasite growth, % of DMSO control in test [4] of 92.9%. In addition, the parasite growth remaining, % of DMSO control (lower = more inhibition) in [5] amounted to 67.2%. In test [6], this compound returned a parasite growth, % of control (lower = inhibition) of 50.7%. Also, in test [7], the growth, % of control was determined as 208%. The cell viability, % of control (lower = more cytotoxic) in test [8] is 47.7%. In addition, in test [9], the viability (% of control) was found to be 79.5%. Moreover, the Potency result in [10] and in test [11] was “inactive” throughout.

On to `CCc1nc(N)nc(N)c1-c1ccc(Cl)cc1`, for which the Potency is 11.2 µM (active) in test [17]; 10 µM (active) and 12.6 µM (active) in test [18]; 28.2 µM (active) in test [19]; 1.32 µM (active) in test [12]. For the same compound, the max response in test [1] is 14.3% (inactive). The remaining parasite growth % (stronger effect = lower value) in test [2] was -1.1%. Also, in test [3], the activity, percent of control worked out at 90.3%. Further, the parasite growth, % of DMSO control in test [4] is 30.2%. The parasite growth remaining, % of DMSO control (lower = more inhibition) in test [5] amounted to 83.6%. For the same compound, the parasite growth, % of control (lower = inhibition) in test [6] is 85.4%. For the same compound, the growth, % of control in [7] worked out at 18.1%. Further, the cell viability, % of control (lower = more cytotoxic) in [8] is 136%. The viability (% of control) in [9] was 37.1%. Further, the Potency entry in test [10] and in test [11] was “inactive” throughout.
